Reference: PubChem BioAssay (NCI)
The panel holds about 83,000 compounds, 20% with a hit somewhere; the sample as a whole holds those more often.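 Each cell line was grown in a 96-well plate and treated with one concentration of compound for 48 hours. Values below 10 were considered active.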 Active and inactive are the calls of the source.

system: NCI-H23 lung; assay: NCI-60 one-dose screen, 48 h (100 = growth as untreated, 0 = no growth, -100 = all killed); conditions: 10 µM unless noted

Row | SMILES | growth
1 | COC(=O)[C@]12CC[C@@H](C)[C@H](C)[C@@H]1C1=CC[C@@H]3[C@@]4(C)C(C=O)=C[C@@](C)(COC(=O)c5ccco5)C4=CC[C@@]3(C)[C@]1(C)CC2 | 8.23% (active)
2 | Nc1n[nH]c2cc(F)c([C@@H]3Nc4c(F)cc5[nH]ncc5c4[C@H]4C5CCC(C5)[C@@H]34)cc12 (some centres not stated) | 25.5% (inactive)
3 | CC1(c2ccccc2)NC(=O)N(NC(=O)CSc2nc(-c3cccs3)nc3ccccc23)C1=O (configuration not stated) | 89.7% (inactive)
4 | CC(C)C(=O)Nc1n[nH]c2cc(-c3cccc(NS(=O)(=O)C4CC4)c3)ccc12 | 53.6% (inactive)
5 | COc1c(CCC[P+](c2ccccc2)(c2ccccc2)c2ccccc2)cc2c(c1OC)OCO2 | 2.87% (active)
6 | CN(C)CC1=NC2SC=C(c3ccccc3)C2C(=O)N1CC#N (configuration not stated) | 102% (inactive)
7 | Cc1cc(C)c2c(-c3nnc(N)s3)cc(=O)oc2c1 | 96.3% (inactive)
8 | C[C@]12CC[C@@H]3c4cc(OC(F)F)c(O)cc4CC[C@H]3[C@@H]1CC[C@@H]2OS(N)(=O)=O | 3.46% (active)
9 | NC(=S)Nc1cccc(O)c1 | 90.6% (inactive)
10 | O=C(Nc1ccc(-n2cc(-c3ccncc3)c(-c3ccc(Cl)c(O)c3)n2)cc1)N1CCOCC1 | 111% (inactive)
11 | COc1ccc(-c2cc(-c3cc(OC)c(OC)c(OC)c3)c(C#N)c(N3CCOCC3)n2)cc1O | -6.35% (active)
12 | COC(=O)CCC1=C(C)C2=NC1=CC1=NC(=CC3=NC(=Cc4[nH]c(/c(=C(/C)O)c4C)=C2)C(C(C)=O)=C3C)C(C)=C1CCC(=O)OC | 99.8% (inactive)
